# High-throughput results from PubChem BioAssay.
# MEKK2mut PB1 HTS: signal of MEK5 binding to mutant human MEKK2 PB1 domain. bead flow cytometry, Alexa488-MEK5 binding to MEKK2 mutant. percent response, % at 10 µM. 290,000 compounds, 0.35% hits. AID 1530; in the data active = percent response above about 24%, passing the limit was not always enough
# NTR1 agonist: NTR1 (human) agonism. 330,000 compounds, 0.17% hits. NTR1-U2OS beta-arrestin-GFP spot imaging, agonist mode. P30989. AID 493036. activation, % at 20 µM;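 active = activation at or above 40% of the spot to cytoplasm intensity ratio, with at least 20 cells analyzed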
# TMEM16A inh: mouse TMEM16A channel inhibition, primary screen. Q8BHY3. HEK293 TMEM16A/YFP iodide influx fluorescence, ionomycin. normalized B-score (activity score, 25-100; higher = stronger inhibition) at 10 µM. 310,000 compounds, 1.2% hits;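 active = ratio plate-corrected score three or more library SD toward inhibition, starting fluorescence score within five deviations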;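 also: score derived from kinetic fluorescence span divided by baseline fluorescence per well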
# Target sequence (Q8BHY3 whole entry, looked up): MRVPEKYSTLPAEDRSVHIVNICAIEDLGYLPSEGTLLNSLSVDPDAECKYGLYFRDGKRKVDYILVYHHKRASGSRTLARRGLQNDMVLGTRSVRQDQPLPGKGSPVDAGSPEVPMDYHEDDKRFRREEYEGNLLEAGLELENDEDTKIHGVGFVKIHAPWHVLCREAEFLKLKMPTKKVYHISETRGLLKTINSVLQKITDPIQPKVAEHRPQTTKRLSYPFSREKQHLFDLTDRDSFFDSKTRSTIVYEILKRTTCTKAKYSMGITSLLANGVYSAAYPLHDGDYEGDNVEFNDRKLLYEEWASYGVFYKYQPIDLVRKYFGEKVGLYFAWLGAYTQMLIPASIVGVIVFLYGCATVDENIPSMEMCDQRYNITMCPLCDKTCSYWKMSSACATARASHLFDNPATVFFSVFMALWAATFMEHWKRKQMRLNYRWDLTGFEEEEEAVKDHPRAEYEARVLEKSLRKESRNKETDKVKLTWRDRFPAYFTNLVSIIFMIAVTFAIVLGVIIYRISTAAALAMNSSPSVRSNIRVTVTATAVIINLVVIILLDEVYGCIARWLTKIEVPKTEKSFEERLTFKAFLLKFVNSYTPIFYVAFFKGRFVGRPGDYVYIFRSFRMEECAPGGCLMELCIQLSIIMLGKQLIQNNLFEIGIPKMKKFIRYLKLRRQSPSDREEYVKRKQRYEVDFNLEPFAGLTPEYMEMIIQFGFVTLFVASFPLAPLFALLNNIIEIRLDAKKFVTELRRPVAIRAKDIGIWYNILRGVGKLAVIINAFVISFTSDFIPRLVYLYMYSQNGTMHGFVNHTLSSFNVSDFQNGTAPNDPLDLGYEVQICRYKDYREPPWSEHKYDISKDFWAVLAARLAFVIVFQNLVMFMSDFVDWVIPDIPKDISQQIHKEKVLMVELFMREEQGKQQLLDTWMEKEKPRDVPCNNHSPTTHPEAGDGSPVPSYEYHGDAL
# MEKK3 PB1 HTS: modulators (inhibitors or enhancers) of MEK5 binding to human MEKK3 PB1 domain; Q99759; bead-based flow cytometry, Alexa488-MEK5 binding to MEKK3; actives lie on both sides; 0 = blocked by unlabeled MEK5, 100 = vehicle; binding response (% of control), % at 10 µM; 290,000 compounds, 1.4% hits; AID 1529;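 active = binding response more than 3 SD above or below the average of its plate-row segment, actives on both sides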;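 also: Alexa488 bead fluorescence after subtracting the streptavidin-only scavenger bead signal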
# MEKK2wt PB1 HTS: raises or lowers MEK5 binding to wildtype human MEKK2 PB1 domain; binding response (% of control), % at 10 µM; AID 1531; bead flow cytometry, Alexa488-MEK5 binding to MEKK2 WT; actives lie on both sides; Q9Y2U5; 290,000 compounds, 1.1% hits; in the data active = binding response below about 67% or above about 130%
# ANO1 activ: activators or potentiators of mouse TMEM16A chloride channel; Q8BHY3; HEK293 TMEM16A/YFP-H148Q/I152L, iodide quench fluorescence; active compounds read low; B-score at 10 µM; 340,000 compounds, 0.3% hits;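 active = fluorescence-ratio B-score plate-corrected deviation score at least 3 library SD below zero, with starting fluorescence score within 5 deviations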;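 also: channel opened by trigger with iodide after compound preincubation; score built on the fluorescence ratio of max minus min over baseline; more negative score means more quench and so TMEM16A activation or potentiation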
# Hits are given with their value; n = inactive; x = not tested or not shown; [ ] = another dose, or the depositor's remark. Rows were chosen to be rich in hits. Some 3.4% of all compounds tested hit in one or more screens of this group.
SMILES,MEKK2mut PB1 HTS,NTR1 agonist,TMEM16A inh,MEKK3 PB1 HTS,MEKK2wt PB1 HTS,ANO1 activ
COc1ccc2ccccc2c1/C=N/NC(=S)NCCN1CCOCC1,n,n,n,n,n,-29
CC(=O)N1CC(C)Sc2ccc(S(=O)(=O)NC(C)c3ccccc3)cc21 (centres undefined),n,n,n,80[inhibitor],64[inhibitor],n
CCC(C)NC(=O)CN1c2cccc3cccc(c23)S1(=O)=O (centres undefined),n,n,n,n,n,-7.23
Cc1ccc(C(=O)N2CCCC(N3CCN(c4ccccc4F)CC3)C2)s1 (centres undefined),n,n,n,n,n,n
C[C@@H]1CC=C[C@@H]2[C@H]1C(=O)N(Cc1ccccc1)[C@H]2c1cccc(Br)c1,x,n,x,x,x,x
Cc1ccc(CN(C)C(=O)c2c(C)nn(-c3ccccc3)c2C)cc1,n,n,n,n,n,n
Cc1cc2n(n1)C(c1cn(-c3ccccc3)nc1C)Nc1ccccc1-2 (centres undefined),n,n,n,n,n,n
NC(=O)C[n+]1cccc(CNC(=O)c2ccc(OC(F)F)cc2)c1,n,n,n,n,n,n
CN1C(C(=O)NCc2ccccc2)CC2Cn3c(nc4cc5ccccc5cc43)C21 (centres undefined),n,n,n,n,n,n
Cc1ccc(S(=O)(=O)C(C#N)c2nc3ccccc3nc2N2CCCC2)cc1 (centres undefined),n,n,n,n,n,n
CC(C)C(=O)NNC(=O)CSc1ncnc2c1cnn2-c1ccccc1Cl,n,n,n,n,n,n
Cn1c(=O)[nH]c(=O)c2[nH]c(CN3CCN(Cc4ccccc4)CC3)nc21,n,n,n,n,n,n
NC(=S)N/N=C/c1c[nH]c2ccc(OCc3ccccc3)cc12,n,n,25,n,n,n
COc1ccc(C(=O)C[n+]2cc(Br)cc3ccccc32)cc1[N+](=O)[O-],n,n,n,n,n,n
O=C(CCN1C(=O)/C(=C/c2ccccc2F)SC1=S)NCCCn1ccnc1,n,n,n,n,n,n
CC/C(=N/NC(=O)c1ccc(Br)cc1)c1ccc(OCCN2CCOCC2)cc1,n,n,n,n,n,n
CCOc1ccc(CCNC(=O)c2cccc(S(=O)(=O)N3CCN(C(C)=O)CC3)c2)cc1OCC,x,n,n,x,x,n
COc1cc(C)cc(OC)c1OCC(=O)Nc1cc(C)on1,x,n,x,x,x,n
Cc1cc([N+](=O)[O-])c2c(c1C)C1C=CCC1C(c1ccccn1)N2 (centres undefined),n,n,n,n,n,x
COC1=CC(=O)C(O)=C(CCCCCCC/C=C/CCCCCCCC2=C(O)C(=O)C=C(OC)C2=O)C1=O,n,n,100,n,n,n
CCCn1c(N)c(C(=O)COC(=O)CCNS(=O)(=O)c2ccccc2F)c(=O)[nH]c1=O,x,n,n,x,x,n
CCn1c(Cc2ccccc2)n[nH]c1=S,n,n,n,n,n,n
CC(C)Cc1ccc(C(C)C(=O)Nc2ccccc2O)cc1 (centres undefined),n,n,25,n,n,n
COc1ccccc1NS(=O)(=O)c1cc(C(=O)NCCC(C)C)ccc1F,n,n,n,n,n,-9.5
CC(C)C[C@H]1CN=C(Nc2ccccc2)N1CCc1cccc(F)c1,x,n,x,x,x,-5.2
SMILES,MEKK2mut PB1 HTS,NTR1 agonist,TMEM16A inh,MEKK3 PB1 HTS,MEKK2wt PB1 HTS,ANO1 activ
COc1ccc(NC(=O)CSc2nnc(Cc3cccs3)n2C)cc1,x,n,n,x,x,n
CN(C)c1ccc(/C=C2\C(=N)N3N=C(CC(=O)N4CCCCC4)SC3=NC2=O)cc1,n,n,n,n,n,-5.5
COc1cc(F)c(C2=CC(=O)C[C@H](c3ccc(F)cc3)C2)cc1F,x,n,x,x,x,n
CCc1ccc(NC(=O)C(=O)N/N=C(\C)CC(=O)Nc2ccc(OC)cc2)cc1,n,n,n,n,n,n
COc1ccc(C(=O)C2CCCN(C(=O)c3ccc4cc[nH]c4c3)C2)c(C)c1 (centres undefined),n,n,n,n,n,-13
CCN(CC)CC(C)(C)COC(=O)c1oc2ccccc2c1C,n,n,n,n,n,n
COc1cc2[nH]c(=O)n(CCC(=O)N3CCN(c4cc(Cl)ccc4C)CC3)c(=O)c2cc1OC,x,n,100,x,x,n
COc1ccc(CN2C(=O)[C@H]3Cc4c([nH]c5ccccc45)C(C)(C)N3C2=O)cc1,n,n,25,n,n,n
CC1COc2c(N3CCN(C)CC3)c(F)cc3c(=O)c(C(=O)O)cn1c23 (centres undefined),n,n,n,n,n,n
CC(NC(=O)c1cccc(N(C)C)c1)c1ccc(-n2ccnc2)cc1 (centres undefined),n,n,n,n,n,n
COc1ccc(C2CN=NC23CCCc2ccccc2C3=O)cc1 (centres undefined),n,n,n,n,n,n
CCOC(=O)c1ccc(NC(=O)c2cccc(S(=O)(=O)N3CCOCC3)c2)cc1,n,n,100,n,n,n
Fc1ccc(N2CCN(c3ncnc4c3nnn4Cc3ccccc3Cl)CC2)cc1,n,n,n,71[inhibitor],n,n
N#C/C(=N\Nc1cccc([N+](=O)[O-])c1)C(=O)c1ccc(Br)cc1,n,n,25,n,n,n
O=c1c2ccccc2nnn1CSc1nc2ccccc2[nH]1,n,n,n,n,n,-7.6
COc1ccc(NC(=S)N2CCCC2)c(OC)c1,n,n,n,n,n,n
CS(=O)(=O)N(CCc1ccccc1)CC(=O)Nc1ccc(OCc2ccccc2)cc1,n,n,n,n,n,-19.9
COC(=O)c1ccccc1OCCCOc1ccc(C=O)cc1OC,n,n,n,n,n,n
COc1ccc2c([N+](=O)[O-])c(Cl)[nH]c2c1,n,n,n,n,-6.0,n
O=S(=O)(Nc1ccc2c(c1)OCCO2)c1ccc2oc3ccccc3c2c1,n,n,25,n,n,n
OC(CN1CCN(c2ccccn2)CC1)Cn1c2ccccc2c2ccccc21 (centres undefined),n,n,n,n,n,n
COCCCNc1nc(-c2ccc(Cl)cc2)nc2ccccc12,n,n,25,n,n,n
Cc1cc(C(=O)NC2CCCc3c2cnn3-c2ccc(C(C)(C)C)cc2)nn1C (centres undefined),n,n,25,n,n,n
CC(Oc1ccc(Br)cc1)C(=O)Nc1ccc(S(=O)(=O)N(C)C2CCN(C)CC2)cc1 (centres undefined),x,n,n,x,x,-10.2
O=C(NNC(=O)c1cccnc1SCc1cccc([N+](=O)[O-])c1)c1ccccn1,n,n,n,134.0,n,n
O=C(NCC(=O)N(c1ccccc1)C(C(=O)NC1CCCC1)c1ccncc1)c1ccco1 (centres undefined),n,n,n,n,n,-15.9
CN(CCc1cnn(C)c1)Cc1cn[nH]c1-c1ccc(-c2ccccc2)cc1,n,n,n,n,n,-5.6
Oc1ccc(NCc2cccc(OCc3ccc(F)cc3)c2)cc1,n,n,25,n,n,n
